Assay [1] can be described thus: viability loss with induced miR-34 in A549 – imaging, A549 dox-inducible miR-34, nuclei and caspase counts, primary screen (AID 1347080). As to conditions: A549 miR-34 inducible, Hoechst nuclei count, 48 h.
Assay [2] can be described thus: galactose survival enhancers in mitochondrial complex I cybrids – cell-based, galactose medium, ATP luminescence, primary screen (AID 1645843;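 active = z-score of at least 1.8 in each of two replicates, scored against plate mean and spread of sample wells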;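 note: positive z means more ATP and so rescue of galactose-driven cybrid death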). Particulars: complex I mutant cybrid cells, 72 h, stronger effect = higher value.
Assay [3] addresses ATP-dependent translocase ABCB1 (Homo sapiens) (UniProt P08183). Nature of the assay: P-glycoprotein substrate transport blockade – cell-based (AID 377; in the data active = fluorescence slope change above about 50%). As to conditions: MDR1-expressing cells, fluorescent substrate accumulation slope; stronger effect = higher value; concentration not given here.
Assay [4] in a line: compounds altering viability of human ES cells (AID 493140; call rule not given here;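 note: cells exposed to compounds for four days before counting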). As to conditions: human embryonic stem cell survival screen; stronger effect = higher value.
Assay [5] can be described thus: P. berghei load reduction in hepatocytes – cell-based, HepG2, luciferase luminescence, HepG2 viability, primary screen (AID 624349; in the data active = parasite load remaining mostly below about 12%, no sharp cut-off; inactive = mostly above about 10%;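 note: 100% = mean of DMSO negative control wells on the same plate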). Particulars: P. berghei liver stage in HepG2, luciferase luminescence, concentration not given here; parasite load remaining: stronger effect = lower value; viability: measured here: HepG2 viability without parasites.
Assay [6] can be described thus: MELAS cybrid and Rieske KO viability enhancers – cell-based, MELAS cybrids, Rieske KO mouse fibroblasts, CellTiter-Glo, primary screen (AID 1508586;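 active = mean z-score across replicates of 1.96 or higher in either the MELAS or the Rieske mutant cell line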;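 note: z relative to plate mean and SD of compound and empty wells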). As to conditions: low glucose. Background: Cellular ATP, detected with luciferase, serves as a proxy for viable cell number.
Assay [7] can be described thus: compounds altering circadian rhythm period length – cell-based, LOPAC library, luminescence reporter (AID 2774; call rule not given here;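 note: values are relative to mean of DMSO wells on each plate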). Particulars: circadian reporter cells, at 7 µM, actives lie on both sides.
Assay [8] relates to Hepatitis C virus NS3 helicase. Nature of the assay: blockers of NS3h binding to ssDNA – biochemical, fluorescence polarization, LOPAC1280 library, primary screen (AID 687035; in the data active = inhibition above about 37%). Particulars: Purified HCV NS3 helicase, Cy5-dT15 ssDNA binding fluorescence polarization; stronger effect = higher value; concentration not given here.
The nature of assay [9]: compounds altering Cy5-DNA-NS3h complex signal – biochemical, LOPAC1280, artefact control for HCV NS3 helicase inhibitor project (AID 687037; call rule not given here). Particulars: Cy5-DNA-NS3h complex fluorescence interference counterscreen. (The purpose of a counterscreen is to sort out artefacts and off-target activity.)
Setting [10] is: measured here: relative caspase fold change +Dox/-Dox.
Where [11] appears, read: measured here: total cells with miR-34 induction, stronger effect = lower value.
The mark [12] stands for this setting: measured here: total cells without miR-34 induction.
The mark [13] stands for this setting: MELAS cybrid survival, CellTiter-Glo 48 h, stronger effect = higher value.
Where [14] appears, read: Rieske KO mouse fibroblast survival, CellTiter-Glo 72 h.
Where [15] appears, read: stronger effect = lower value, cell number ratio, induced over uninduced.

As a reminder, the viability is a read-out of living cells in per cent, often relative to untreated cells. Usually inhibition stands for the relative decrease from the control value, in per cent.

Several values for one entry are separate records, joined by “and”; a condition that tells them apart may be missing. Equal values may be shown once. Inconclusive results are not listed. Activity calls are given as the source filed them.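 Rule for the calls, unless noted: active = compounds whose cell count with miR-34 switched on is under 0.7 times the count with it off; inactive = the rest.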

Sequence of ATP-dependent translocase ABCB1 (Homo sapiens) (P08183 whole entry, looked up): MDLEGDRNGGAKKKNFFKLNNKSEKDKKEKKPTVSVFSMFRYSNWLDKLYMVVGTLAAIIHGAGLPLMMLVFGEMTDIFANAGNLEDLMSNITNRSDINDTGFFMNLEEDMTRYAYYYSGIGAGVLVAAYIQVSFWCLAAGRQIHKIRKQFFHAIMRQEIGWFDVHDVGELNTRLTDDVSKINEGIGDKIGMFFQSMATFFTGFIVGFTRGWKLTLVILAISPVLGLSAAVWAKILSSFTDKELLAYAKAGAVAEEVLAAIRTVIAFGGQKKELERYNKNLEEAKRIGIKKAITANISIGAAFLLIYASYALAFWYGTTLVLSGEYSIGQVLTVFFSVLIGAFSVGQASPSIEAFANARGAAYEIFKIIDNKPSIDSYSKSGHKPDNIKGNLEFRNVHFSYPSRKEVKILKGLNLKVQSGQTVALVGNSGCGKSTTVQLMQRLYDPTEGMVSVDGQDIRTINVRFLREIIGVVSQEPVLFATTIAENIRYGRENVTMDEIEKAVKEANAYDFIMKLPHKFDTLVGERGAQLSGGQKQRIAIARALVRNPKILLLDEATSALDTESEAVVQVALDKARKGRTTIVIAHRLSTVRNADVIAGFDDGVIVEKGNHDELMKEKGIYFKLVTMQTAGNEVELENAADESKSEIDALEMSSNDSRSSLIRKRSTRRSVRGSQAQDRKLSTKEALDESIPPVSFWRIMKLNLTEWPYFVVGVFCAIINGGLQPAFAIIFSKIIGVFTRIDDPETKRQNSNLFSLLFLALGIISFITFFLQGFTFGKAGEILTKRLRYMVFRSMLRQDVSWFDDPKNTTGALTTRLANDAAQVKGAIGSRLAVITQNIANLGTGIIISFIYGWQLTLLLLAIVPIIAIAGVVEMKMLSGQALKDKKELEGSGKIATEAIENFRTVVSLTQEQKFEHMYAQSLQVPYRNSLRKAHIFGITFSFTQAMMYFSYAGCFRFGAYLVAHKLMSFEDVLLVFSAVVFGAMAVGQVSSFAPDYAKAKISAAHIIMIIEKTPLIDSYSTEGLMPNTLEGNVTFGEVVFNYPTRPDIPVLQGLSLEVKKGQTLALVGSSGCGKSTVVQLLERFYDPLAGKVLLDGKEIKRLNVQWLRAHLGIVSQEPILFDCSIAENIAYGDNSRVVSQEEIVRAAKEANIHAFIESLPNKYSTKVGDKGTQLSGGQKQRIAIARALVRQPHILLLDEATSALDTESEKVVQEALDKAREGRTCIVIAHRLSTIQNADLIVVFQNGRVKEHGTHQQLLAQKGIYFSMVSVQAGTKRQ

Consider `C[C@]12CCC(=O)C=C1CCC1C2CC[C@@]2(C)C1CC[C@]2(C)O` (some centres undefined), for which the fold change in assay [1] (stronger effect = lower value) is 1.16 (inactive); in [1] (setting [10]) it was 0.795. In addition, the cell count in assay [1] (setting [11]) amounted to 2670; in assay [1] (setting [12]) it was 2300. The z-score in assay [2] was -1.03 (inactive).

In the case of `C[C@]12CCC3[C@@H](CC[C@@H]4C[C@H](O)CC[C@]34C)[C@@H]1CCC2=O` (some centres undefined), in assay [3], the fluorescence slope change was 52.7% (active). In addition, the survival in [4] was 4.25 (inactive). The parasite load remaining in assay [5] was 68.6% (inactive). Besides, in [5], the viability amounted to 95.7%. Besides, the fold change in assay [1] (stronger effect = lower value) is 0.895 (inactive); in [1] (setting [10]), 1.16. For the same molecule, the cell count in assay [1] (setting [11]) was found to be 8930; in assay [1] (setting [12]), 9980. Moreover, the z-score was -0.449 (inactive) in assay [6] (setting [13]) and 0.448 in assay [6] (setting [14]).

For the molecule `C[C@]12CC[C@H](O)C[C@H]1CC[C@@H]1[C@@H]2CC[C@]2(C)[C@@H](C3=CC(=O)OC3)CC[C@]12O`, the fluorescence slope change in [3] is 80.1% (active). Further, the survival in assay [4] was 11.7 (inactive). Moreover, the parasite load remaining in [5] was -9.15% (inactive) and 10.4% (inactive). In addition, the viability in [5] was 40.6% and 30.9%. In addition, the results for the fold change in assay [1] (stronger effect = lower value) and in assay [1] (setting [10]) were 0.981 (inactive) and 1.54, respectively. In addition, the cell count was 557 in [1] (setting [11]) and 568 in assay [1] (setting [12]). Besides, the z-score in [6] (setting [13]) was -0.147 (inactive); in assay [6] (setting [14]), 0.0544.

In the case of `C/C=C/N1CC[C@]23CCCC[C@H]2[C@H]1Cc1ccc(O)cc13`, the parasite load remaining in [5] is 46.3% (inactive). Moreover, the viability in [5] is 104%. Further, the fold change in [1] (stronger effect = lower value) was 0.904 (inactive); in assay [1] (setting [10]), 1.04. Moreover, the cell count was 9380 in assay [1] (setting [11]) and 10400 in assay [1] (setting [12]). Also, the figures for the z-score in [6] (setting [13]), in assay [6] (setting [14]) and in [2] were -1.07 (inactive), -0.504 and 0.26 (inactive), respectively.

Regarding `C[C@]12Cc3cn[nH]c3CC1CCC1C2CC[C@@]2(C)C1CC[C@]2(C)O` (some centres undefined), the fold change in [1] (stronger effect = lower value) is 0.922 (inactive); in assay [1] (setting [10]) it was 1.42. Also, the cell count in assay [1] (setting [11]) turned out to be 8110; in assay [1] (setting [12]), 8800. Moreover, the z-score in assay [2] is -0.42 (inactive).

Regarding `CC(C)C[C@H]1C(=O)N2CCC[C@H]2[C@]2(O)O[C@](NC(=O)[C@@H]3C=C4c5cccc6[nH]cc(c56)C[C@H]4N(C)C3)(C(C)C)C(=O)N12`, the fluorescence slope change in [3] was 95.9% (active). Besides, in assay [4], the survival was 9.42 (inactive). The parasite load remaining in assay [5] was 59.7% (inactive). Besides, in assay [5], the viability was 94.6%. In addition, the fold change in assay [1] (stronger effect = lower value) is 0.917 (inactive); in assay [1] (setting [10]), 1.12. The cell count in assay [1] (setting [11]) is 7540; in assay [1] (setting [12]), 8220.

For the molecule `NC(CCCCCP(=O)(O)O)C(=O)O` (centres undefined), the period change in assay [7] is -0.03 h (inactive). For the same molecule, in assay [8], the inhibition was -1% (inactive). The fluorescence ratio (interference) in assay [9] is 1 (inactive). Also, the fold change in [1] (stronger effect = lower value) is 1.02 (inactive); in assay [1] (setting [10]) it was 2.45. Also, the cell count in assay [1] (setting [11]) was 10400; in assay [1] (setting [12]), 10200. Further, the z-score in assay [2] was 0.42 (inactive).

As for `COC1=C[C@@H]2C3=C([C@@H]2C1=O)[C@@H](NC(C)=O)CCc1cc(OC)c(OC)c(OC)c13`, in assay [3], the fluorescence slope change is 70.2% (active). For the same molecule, the parasite load remaining in [5] was 62.8% (inactive). Further, the viability in [5] came to 107%. Also, the fold change in [1] (setting [15]) is 0.865 (inactive); in [1] (setting [10]), 1.41. The cell count in assay [1] (setting [11]) was 9450; in assay [1] (setting [12]), 10900.

With `CN1CCC(c2ccc(F)cc2)C(COc2ccc3c(c2)OCO3)C1` (centres undefined), the fold change in assay [1] (setting [15]) was 0.906 (inactive); in assay [1] (setting [10]) it was 1.59. Moreover, the figures for the cell count in assay [1] (setting [11]) and in [1] (setting [12]) were 7350 and 8110, respectively. The z-score in [2] was -1.4 (inactive).

Take `COc1ccc(C[C@@H]2NC[C@@H](O)[C@@H]2OC(C)=O)cc1`: in assay [4], the survival is 0.25 (inactive). Besides, the parasite load remaining in [5] is 4.56% (inactive). Further, in assay [5], the viability was determined as 32.9%. Further, the fold change in [1] (stronger effect = lower value) is 0.95 (inactive); in assay [1] (setting [10]), 1.1. In addition, the cell count in [1] (setting [11]) was determined as 1100; in assay [1] (setting [12]), 1160.

The record behind these values is PubChem BioAssay.
